Test results as given in PubChem BioAssay AID1159580 (chemical genetic matrix, 2015).
The whole screen tested about 5,500 compounds, of which about 2,000 (36%) were called active. Another 18% or so got no clear call; they are omitted. Rule as the data show it: active = normalized growth mostly below about 0.91 (no sharp cut-off); inconclusive = no clear call, values can overlap the other calls; inactive = mostly above about 0.92. The list shows a part of the results.

Assay: chemical genetic growth profiling, strain panel (AID 1159580);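 also: tested at 20 µM; growth read once vehicle control cultures reached saturation at 30 °C; 1 = growth at the plate median or of vehicle wells; lower values mean less growth of the strain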
Conditions: growth OD

Measured: normalized growth

CCOc1cccc(C(=O)c2ccc(O)c(O)c2O)c1
inactive: S. cerevisiae deletion strains, locus YKL009W, strain mrt4, stronger effect = lower value 0.914 | S. cerevisiae deletion strains, locus YKL068W, stronger effect = lower value 0.972 | S. cerevisiae deletion strains, locus YKL085W, strain MDH1 (second series), stronger effect = lower value 0.955 | S. cerevisiae deletion strains, locus YKL085W, strain MDH1, stronger effect = lower value 0.955 | S. cerevisiae deletion strains, locus YKL160W, strain elf1, stronger effect = lower value 0.93 | S. cerevisiae deletion strains, locus YKR026C, strain gcn3, stronger effect = lower value 0.956 | S. cerevisiae deletion strains, locus YKR091W, strain srl3, stronger effect = lower value 0.966 | S. cerevisiae deletion strains, locus YLL001W, strain dnm1, stronger effect = lower value 0.945 | S. cerevisiae deletion strains, locus YLL026W, stronger effect = lower value 0.936 | S. cerevisiae deletion strains, locus YLL041C, strain sdh2, stronger effect = lower value 0.939 | S. cerevisiae deletion strains, locus YLR102C, strain apc9, stronger effect = lower value 0.996 | S. cerevisiae deletion strains, locus YLR113W, strain HOG1, stronger effect = lower value 1.05 | S. cerevisiae deletion strains, locus YLR370C, strain arc18, stronger effect = lower value 0.939 | S. cerevisiae deletion strains, locus YLR384C, strain iki3, stronger effect = lower value 0.938 | S. cerevisiae deletion strains, locus YML032C, strain rad52, stronger effect = lower value 0.942 | S. cerevisiae deletion strains, locus YML124C, strain tub3, stronger effect = lower value 0.948 | S. cerevisiae deletion strains, locus YMR078C, strain ctf18, stronger effect = lower value 0.966 | S. cerevisiae deletion strains, locus YMR125W, strain sto1, stronger effect = lower value 0.976 | S. cerevisiae deletion strains, locus YMR129W, stronger effect = lower value 0.95 | S. cerevisiae deletion strains, locus YMR307W, strain GAS1, stronger effect = lower value 0.698 | S. cerevisiae deletion strains, locus YNL183C, strain NPR1, stronger effect = lower value 0.98 | S. cerevisiae deletion strains, locus YNL248C, strain rpa49, stronger effect = lower value 0.95 | S. cerevisiae deletion strains, locus YNL250W, strain rad50, stronger effect = lower value 0.937 | S. cerevisiae deletion strains, locus YNL298W, strain CLA4, stronger effect = lower value 0.931 | S. cerevisiae deletion strains, locus YNL307C, strain MCK1, stronger effect = lower value 0.907 | S. cerevisiae deletion strains, locus YNL322C, strain KRE1 (second series), stronger effect = lower value 0.965 | S. cerevisiae deletion strains, locus YNR049C, strain mso1, stronger effect = lower value 0.961 | S. cerevisiae deletion strains, locus YOL012C, strain htz1 0.288 | S. cerevisiae deletion strains, locus YOR080W, strain dia2, stronger effect = lower value 0.961 | S. cerevisiae deletion strains, locus YOR083W, strain WHI5, stronger effect = lower value 0.894 | S. cerevisiae deletion strains, locus YOR136W, strain idh2, stronger effect = lower value 0.93 | S. cerevisiae deletion strains, locus YOR231W, strain MKK1, stronger effect = lower value 1 | S. cerevisiae deletion strains, locus YOR316C, strain cot1, stronger effect = lower value 0.962 | S. cerevisiae deletion strains, locus YPL078C, strain atp4, stronger effect = lower value 0.931 | S. cerevisiae deletion strains, locus YPL240C, strain hsp82, stronger effect = lower value 0.954 | S. cerevisiae deletion strains, locus YPL256C, strain CLN2, stronger effect = lower value 1.07 | S. cerevisiae deletion strains, locus YPR119W, strain clb2, stronger effect = lower value 0.982 | S. cerevisiae deletion strains, locus YPR141C, strain kar3, stronger effect = lower value 0.963 | S. cerevisiae deletion strains, locus YPR163C, strain tif3, stronger effect = lower value 0.936
active: S. cerevisiae deletion strains, locus YKR001C, strain vps1, stronger effect = lower value 0.811 | S. cerevisiae deletion strains, locus YLR027C, strain aat2, stronger effect = lower value 0.905 | S. cerevisiae deletion strains, locus YLR039C, strain RIC1, stronger effect = lower value 0.521 | S. cerevisiae deletion strains, locus YLR058C, strain SHM2, stronger effect = lower value 0.524 | S. cerevisiae deletion strains, locus YLR221C, strain rsa3, stronger effect = lower value 0.87 | S. cerevisiae deletion strains, locus YLR258W, strain gsy2, stronger effect = lower value 0.899 | S. cerevisiae deletion strains, locus YLR262C, strain YPT6 (second series), stronger effect = lower value 0.627 | S. cerevisiae deletion strains, locus YLR268W, strain sec22, stronger effect = lower value 0.72 | S. cerevisiae deletion strains, locus YLR320W, strain mms22, stronger effect = lower value 0.806 | S. cerevisiae deletion strains, locus YLR330W, strain CHS5, stronger effect = lower value 0.804 | S. cerevisiae deletion strains, locus YLR342W, strain FKS1 (second series), stronger effect = lower value 0.633 | S. cerevisiae deletion strains, locus YLR342W, strain FKS1, stronger effect = lower value 0.903 | S. cerevisiae deletion strains, locus YLR357W, strain rsc2, stronger effect = lower value 0.706 | S. cerevisiae deletion strains, locus YLR371W, strain rom2, stronger effect = lower value 0.737 | S. cerevisiae deletion strains, locus YLR418C, strain cdc73, stronger effect = lower value 0.563 | S. cerevisiae deletion strains, locus YML016C, strain PPZ1, stronger effect = lower value 0.71 | S. cerevisiae deletion strains, locus YML120C, strain ndi1, stronger effect = lower value 0.765 | S. cerevisiae deletion strains, locus YMR058W, strain fet3, stronger effect = lower value 0.283 | S. cerevisiae deletion strains, locus YMR205C, strain PFK2, stronger effect = lower value 0.74 | S. cerevisiae deletion strains, locus YMR223W, strain ubp8, stronger effect = lower value 0.844 | S. cerevisiae deletion strains, locus YMR231W, strain pep5, stronger effect = lower value 0.826 | S. cerevisiae deletion strains, locus YMR263W, strain SAP30, stronger effect = lower value 0.854 | S. cerevisiae deletion strains, locus YNL067W, strain RPL9B, stronger effect = lower value 0.841 | S. cerevisiae deletion strains, locus YNL071W, strain lat1, stronger effect = lower value 0.889 | S. cerevisiae deletion strains, locus YNL153C, strain GIM3, stronger effect = lower value 0.747 | S. cerevisiae deletion strains, locus YNL209W, strain ssb2, stronger effect = lower value 0.752 | S. cerevisiae deletion strains, locus YNL233W, strain BNI4, stronger effect = lower value 0.781 | S. cerevisiae deletion strains, locus YNL271C, strain bni1, stronger effect = lower value 0.886 | S. cerevisiae deletion strains, locus YNR052C, strain pop2, stronger effect = lower value 0.739 | S. cerevisiae deletion strains, locus YOL006C, strain TOP1, stronger effect = lower value 0.398 | S. cerevisiae deletion strains, locus YOL147C, strain pex11, stronger effect = lower value 0.823 | S. cerevisiae deletion strains, locus YOR001W, strain rrp6, stronger effect = lower value 0.87 | S. cerevisiae deletion strains, locus YOR061W, strain CKA2, stronger effect = lower value 0.788 | S. cerevisiae deletion strains, locus YOR069W, strain VPS5, stronger effect = lower value 0.808 | S. cerevisiae deletion strains, locus YOR070C, strain gyp1, stronger effect = lower value 0.925 | S. cerevisiae deletion strains, locus YOR106W, strain vam3, stronger effect = lower value 0.639 | S. cerevisiae deletion strains, locus YOR144C, strain elg1, stronger effect = lower value 0.816 | S. cerevisiae deletion strains, locus YOR184W, strain ser1, stronger effect = lower value 0.812 | S. cerevisiae deletion strains, locus YOR265W, strain rbl2, stronger effect = lower value 0.923 | S. cerevisiae deletion strains, locus YOR270C, strain vph1, stronger effect = lower value 0.637 | S. cerevisiae deletion strains, locus YOR290C, strain snf2, stronger effect = lower value 0.64 | S. cerevisiae deletion strains, locus YPL051W, strain arl3, stronger effect = lower value 0.767 | S. cerevisiae deletion strains, locus YPL106C, strain sse1, stronger effect = lower value 0.823 | S. cerevisiae deletion strains, locus YPL241C, strain CIN2, stronger effect = lower value 0.926 | S. cerevisiae deletion strains, locus YPR167C, strain met16, stronger effect = lower value 0.84 | S. cerevisiae deletion strains, strain wtn01, stronger effect = lower value 0.799 | S. cerevisiae strains, strain wild type, stronger effect = lower value 0.635
